{"source": "the supplement of paper PMC12340641", "note": "± gives the standard deviation of the averaged measurements."}
{"system": "HEK293FT dCK*-only", "experiment": "relative growth in counter assay (no AraC = 100%, AraC + DMSO = 0%); higher = more growth rescue independent of IKZF1", "conditions": "compound concentration: 5 uM; AraC concentration: 0.3 uM; overnight pretreatment + 4 days AraC", "procedure,_shortened": "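For this counter assay, relative growth was normalised on each plate to two kinds of reference wells. HEK293FT cells expressing only an engineered kinase construct (300/well, 384-well) were treated with 5 μM compound 2 h after seeding, then after overnight at 37 °C with a nucleoside suicide substrate at 0.3 μM plus medium for 4 days. On day 5, Hoechst 33342-stained nuclei were counted by imaging, taking wells without suicide substrate as 100% and substrate plus vehicle as 0%.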", "units": {"relative growth in counter assay": "%"}}
{"smiles": "ClC(C=C3)=C(Cl)C=[C@@]3[C@H]2C1=CC=CC=C1[C@H](NC)C2", "note": "[indatraline]", "relative growth in counter assay": 0.14}
{"smiles": "Oc1cc(Cl)ccc1Oc1ccc(Cl)cc1Cl", "relative growth in counter assay": -4.14}
{"smiles": "C[C@@]12C(=O)OC(=O)[C@]1(C)[C@H]1CC[C@@H]2O1", "note": "[cantharidin]", "relative growth in counter assay": 3.7}
{"smiles": "c1ccc(CCCN2CCN(CCOC(c3ccccc3)c3ccccc3)CC2)cc1", "relative growth in counter assay": -4.09}
{"smiles": "Fc1ccc(C(OCCN2CCN(C/C=C/c3ccccc3)CC2)c2ccc(F)cc2)cc1", "relative growth in counter assay": 4.29}
{"smiles": "CN(C)C(=S)SSC(=S)N(C)C", "relative growth in counter assay": -35.1}
{"smiles": "COc1cc([C@@H]2c3cc4c(cc3[C@H](O)[C@H]3COC(=O)C23)OCO4)cc(OC)c1OC", "note": "(stereo partly drawn) [Podofilox]", "relative growth in counter assay": -34}
{"smiles": "CO[C@H]1C[C@H](O[C@H]2CC[C@@]3(C)[C@H](CC[C@@H]4[C@@H]3CC[C@]3(C)[C@@H](C5=CC(=O)OC5)[C@@H](OC(C)=O)C[C@]43O)C2)O[C@@H](C)[C@@H]1O", "note": "[Oleandrin]", "relative growth in counter assay": -35}
{"smiles": "COc1cc2c(c(OC)c1OC)-c1ccc(OC)c(=O)cc1[C@@H](NC(C)=O)CC2", "relative growth in counter assay": -34.4}
{"smiles": "COc1cc([C@@H]2c3cc4c(cc3[C@H](O)[C@H]3COC(=O)[C@H]23)OCO4)cc(OC)c1OC", "relative growth in counter assay": -33.7}
{"smiles": "C=C(C)CN1CC[C@]23c4c5ccc(O)c4O[C@H]2c2[nH]c4ccccc4c2C[C@@]3(O)C1C5", "relative growth in counter assay": -7.54}
{"smiles": "C[C@]12CCC3C(CC[C@]4(O)C[C@@H](O)CC[C@]34C=O)[C@@]1(O)CCC2C1=CC(=O)OC1", "note": "(stereo partly drawn) [Strophantidin]", "relative growth in counter assay": -32.9}
{"smiles": "COc1cc2c(c(OC)c1OC)-c1ccc(OC)c(=O)cc1[C@@H](NC(C)=O)CC2", "note": "[Colchicine]", "relative growth in counter assay": "-33.57 ± 0.13"}
{"smiles": "O=c1[nH]c2ccccc2n1CCCN1CCC(n2c(=O)[nH]c3cc(Cl)ccc32)CC1", "relative growth in counter assay": -4.05}
{"smiles": "O=C(N/N=C/c1ccc([N+](=O)[O-])o1)c1cc([N+](=O)[O-])cc([N+](=O)[O-])c1O", "relative growth in counter assay": -3.38}
{"smiles": "C[C@@]1(CO)[C@H](O)CC[C@@]2(C)[C@H]1CC[C@H]1C[C@@H]3C[C@@]12CC[C@]3(O)CO", "note": "[Aphidicolin]", "relative growth in counter assay": -34.1}
{"smiles": "CC[C@H]1C2CC3[C@@H]4N(C)c5ccccc5[C@]45C[C@@H](C2C5O)N3[C@@H]1O", "note": "(stereo partly drawn)", "relative growth in counter assay": 5.04}
{"smiles": "COC[C@H]1OC(=O)c2coc3c2[C@@]1(C)C1=C(C3=O)[C@@H]2CCC(=O)[C@@]2(C)C[C@H]1OC(C)=O", "note": "[Wortmannin]", "relative growth in counter assay": 0.96}
{"smiles": "CC(=O)OC[C@]12CCC(C)=C[C@H]1O[C@@H]1[C@H](O)[C@@H](OC(C)=O)[C@@]2(C)[C@@]12CO2", "note": "[Diacetoxyscirpenol]", "relative growth in counter assay": -34.2}
{"smiles": "CC[C@@]1(C2O[C@@H](C3O[C@@](O)(CO)[C@H](C)C[C@@H]3C)C[C@@H]2C)CC[C@H]([C@]2(C)CC[C@]3(C[C@H](O)[C@@H](C)[C@@H]([C@@H](C)[C@@H](OC)[C@H](C)C(=O)O)O3)O2)O1", "note": "(stereo partly drawn)", "relative growth in counter assay": -4.55}
{"smiles": "O=C(Nc1ccc(Br)cc1)c1cc(Br)cc(Br)c1O", "note": "[tribomsalan]", "relative growth in counter assay": -2.64}
{"smiles": "O=c1[nH]c2ccccc2n1C1CCN(CCCC(c2ccc(F)cc2)c2ccc(F)cc2)CC1", "note": "[Pimozide]", "relative growth in counter assay": -9.38}
{"smiles": "c1ccc2c(c1)Sc1ccccc1N2CC1CN2CCC1CC2", "note": "(stereo not drawn) [levomequitazine]", "relative growth in counter assay": -5.25}
{"smiles": "NCC1(CC(=O)O)CCCCC1", "relative growth in counter assay": -10.5}
{"smiles": "C[C@]12CC[C@H](O)C[C@H]1CC[C@@H]1[C@@H]2C[C@@H](O)[C@]2(C)[C@@H](C3=CC(=O)OC3)CC[C@]12O", "note": "[Digoxigenin]", "relative growth in counter assay": -33.8}
{"smiles": "N=C(Nc1ccccc1)Nc1ccccc1", "note": "[diphenylguanidine]", "relative growth in counter assay": -6.47}
{"smiles": "O=c1[nH]c2ccccc2n1C1CCN(CCCC(c2ccc(F)cc2)c2ccc(F)cc2)CC1", "relative growth in counter assay": 3.23}
{"smiles": "CO[C@@]12C(=COC(N)=O)c3c(O)c(N)c(C)c(O)c3N1C[C@@H]1N[C@@H]12", "note": "[Mitomycin C]", "relative growth in counter assay": -25.9}
{"smiles": "CC(Cc1ccccc1)NCCC(c1ccccc1)c1ccccc1", "note": "(stereo not drawn) [prenylamine]", "relative growth in counter assay": 9.26}
{"smiles": "CO[C@H]1[C@H](O)[C@H](O[C@H]2CC[C@@]3(C=O)[C@H](CC[C@@H]4[C@@H]3CC[C@]3(C)[C@@H](C5=CC(=O)OC5)CC[C@]43O)C2)O[C@@H](C)[C@@H]1O", "note": "[Peruvoside]", "relative growth in counter assay": -34.2}
{"smiles": "C[C@@H]1C[C@@H]([C@H](O)CC2CC(=O)NC(=O)C2)C(=O)[C@@H](C)C1", "relative growth in counter assay": -33.1}
{"smiles": "CC[C@H]1CN2CCc3cc(OC)c(OC)cc3C2C[C@@H]1CC1NCCc2cc(OC)c(OC)cc21", "note": "(stereo partly drawn)", "relative growth in counter assay": -34.9}
{"smiles": "CC(C)[C@]12O[C@H]1[C@@H]1O[C@]13[C@]1(O[C@H]1C[C@H]1C4=C(CC[C@@]13C)C(=O)OC4)[C@@H]2O", "note": "[Triptolide]", "relative growth in counter assay": -34}
